# TDP1 cell noCPT – qHTS for Inhibitors of human tyrosyl-DNA phosphodiesterase 1 (TDP1): qHTS in cells in absence of CPT; DT40 Tdp1-/- hTDP1 cells, no CPT, ATP luminescence, 48 h; Potency, µM (titrated, usually from 46.2 µM), inactives show top-dose activity change, negative = growth inhibition, usual class: inhibitors; 420,000 compounds, 15% hits; AID 686978, 2013; further: potency means the concentration at half of the fitted maximal effect; nearly all actives have a fitted effect of over 55% in size
#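 DT40 Tdp1-/-;hTDP1 cells, no CPT (DMSO vehicle only), 400 cells/well; compounds pin-transferred; ≥48 hr, 37 °C; CellTiter-Glo 30 min RT dark, luminescence read.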
# DT40 TDP1 CPT – DT40-hTDP1 cell growth loss with CPT; chicken DT40 Tdp1-/-;hTDP1 cells + 20 nM CPT, ATP luminescence, 48 h; Potency, µM (titrated, usually from 46.2 µM), for inactives: at the top dose activity change, negative = growth inhibition, usual class: inhibitors; 420,000 compounds, 12% hits; further: potency means the concentration at half of the fitted maximal effect; nearly all actives have a fitted effect of over 55% in size
#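 Chicken DT40 Tdp1-/- cells stably complemented with human TDP1 were seeded at 400 cells/well in medium containing 20 nM camptothecin, exposed to pin-transferred compounds, and grown at 37 °C for at least 48 hr. Viability was read as ATP luminescence.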
# HT1080-NT tox – kills 2HG-producing HT-1080-NT fibrosarcoma cells; Potency, µM (doses to about 46.1 µM), without a hit: at the top dose activity, negative = less viability, hits mostly cytotoxic; HT-1080-NT fibrosarcoma viability, CellTiter-Glo ATP luminescence, 48 h; 360,000 compounds, 1.6% hits;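 further: NT is the 2HG producing partner of a matched IDH1 knockdown line; potency means the concentration at half of the fitted maximal effect; 0% = DMSO-treated cells and -100% = media-only wells without cells; nearly all actives have a fitted effect of over 55% in size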
#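 Read-out is CellTiter-Glo luminescence after 10 minutes at room temperature, following 48 hours' compound treatment of HT-1080-NT cells (750 cells/well, RPMI, 5% FBS, 37 degrees C).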
# IL-1B inflam inh – inflammasome signaling inhibition, IL-1 beta readout; activity change, % at 57.5 µM; THP-1 LPS/ATP IL-1B secretion, AlphaLISA, 16 h; hits give low values; 360,000 compounds, 4.7% hits; in the data active means activity change below about -50%; inconclusive means mostly about -30% to -49%
#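 THP-1 cells pretreated 1 hr with compounds (up to 57.5 uM final), then stimulated with LPS (250 ng/mL final) plus ATP (1.25 mM final); secreted IL-1B measured by AlphaLISA after 16 hr, decreased signal indicating inhibition.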
# HT1080 IDH1KD tx – HT-1080 IDH1 knockdown cell toxicity (counter line); Potency, µM (top dose mostly 46.1 µM), inactives show at the top dose activity, negative = toxicity, hits mostly cytotoxic; HT-1080 IDH1 knockdown viability, ATP luminescence, 48 h; AID 686971; 360,000 compounds, 2% hits;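 further: potency means the concentration at half of the fitted maximal effect; 0% = DMSO wells and -100% = cell-free medium wells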
#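 Cytotoxicity counter-line: IDH1KD HT-1080, 48 h, CellTiter-Glo. Curves classed by r2, magnitude and activity.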
# * = called active by the depositor; ? = inconclusive; . = no result shown. This is a sample that favours compounds with a hit; in the whole collection about 19% have one here. Unless noted, the call rests on the fitted dose curve; in most records, active means well fitted curve in the direction sought with a large enough effect; inconclusive means small, poorly fitted or top-dose-only effect, or another doubt; inactive means no such curve, though single readings can be large; an effect the other way counts as inactive or inconclusive. Unless noted, on the % scale 0 is the no-effect control and ±100 the full control effect.
SMILES,TDP1 cell noCPT,DT40 TDP1 CPT,HT1080-NT tox,IL-1B inflam inh,HT1080 IDH1KD tx
Cn1c(=O)c2c(nc(NCc3ccco3)n2Cc2ccccc2Cl)n(C)c1=O,2.1µM*,4.1µM*,-1%,-10,7%
Cc1ccccc1CNc1ncnc2cc(Cl)ccc12,?,-6%,?,53,?
C[C@H](CO)N1C[C@H](C)[C@H](CN(C)C(=O)C2CC2)OCc2cnnn2CCCC1=O,7%,-4%,12%,4,3%
CC1(C)CC(Nc2ccc(C(F)(F)F)cc2[N+](=O)[O-])CC(C)(C)N1,?,-21%,-24%,-52*,?
O=C(OCCOc1cccc(Cl)c1)C1CCN(S(=O)(=O)c2ccccc2)CC1,-22%,-10%,0%,23,-4%
Cc1cc(N2CCCCC2)nc2ccc(NC(=O)/C=C/c3ccc(OCCC(C)C)cc3)cc12,18µM*,-110%,.,.,.
O=C(N/N=C/c1ccc([N+](=O)[O-])cc1)c1cccs1,-22%,?,0%,?,1%
CCOC(=O)C1=C(C)N(c2ccc(C)cc2)C(=O)/C1=C\c1ccc(O)c(OC)c1,21µM*,15µM*,-6%,0,-6%
CNC(=O)CN(CCN(CCN(CC(=O)[O-])CC(=O)NC)CC(=O)[O-])CC(=O)[O-].O.[Gd+3],2%,-1%,.,.,.
CC1CCCN(C(=O)COC(=O)C2CCN(S(=O)(=O)c3c(Cl)cccc3Cl)CC2)C1 (stereo unspecified),-1%,?,-1%,-1,-3%
O=C1C2C3C=CC(CNS(=O)(=O)c4ccccc4)(O3)C2C(=O)N1c1ccc(Cl)cc1 (stereo unspecified),?,26µM*,2%,6,-10%
CCC(=O)N1c2ccc(S(=O)(=O)NC3CCCCC3)cc2CC1C (stereo unspecified),?,21µM*,-5%,28,-7%
COC(=O)C(NC(=O)c1ccccc1)C(C)(C)SCc1ccccc1 (stereo unspecified),18µM*,?,-1%,8,1%
C#CCSc1nc2ccccc2c(=O)n1CC=C,-28%,8%,.,.,.
CC(C)n1c(SCC(=O)Nc2nncs2)nnc1-c1ccco1,0%,4%,0%,9,23%
COc1ccc(S(=O)(=O)N2CCN(Cc3cccc(OC)c3OC)CC2)cc1,-22%,-16%,-1%,-11,-1%
CCCCNc1c(-c2ccc(F)cc2)nc2nc(C)cc(C)n12,?,?,-29%,16,-20%
Cc1cc(C)nc(NNC2=CC(=[N+]3CCCCC3)CC(C)(C)C2)n1,15µM*,-25%,12%,1,26%
CC(=O)Nc1cccc(C(=O)N(CCc2ccccc2)Cc2ccccc2)c1,?,-24%,1%,-11,-2%
O=C(c1ccc([N+](=O)[O-])cc1)N1CCSC1c1ccc(Br)cc1 (stereo unspecified),18µM*,?,-15%,-6,1%
Cc1ccc(NC(=O)c2ccc(S(=O)(=O)N3CCCCCC3)cc2)nc1,?,-28%,?,-30,-11%
CCN(CC)c1ccc(NC(=O)C2=CCN(S(=O)(=O)c3ccc(F)cc3)CC2)c(C)c1,18µM*,18µM*,-16%,3,-25%
Cc1ccc(NC(=O)CN2C(=O)NC(C)(c3ccc(Cl)cc3)C2=O)cc1S(=O)(=O)N1CCOCC1 (stereo unspecified),18µM*,21µM*,?,-5,13µM*
Cc1ccc2scc(N3CCCCC3)c(=O)c2c1,4%,9%,.,.,.
CSc1ccc(CN2CCC(n3nccc3NC(=O)CCCc3ccccc3)CC2)cc1,?,23µM*,?,?,?
SMILES,TDP1 cell noCPT,DT40 TDP1 CPT,HT1080-NT tox,IL-1B inflam inh,HT1080 IDH1KD tx
COc1ccc(C2CN=NC23CCc2ccccc2C3=O)cc1 (stereo unspecified),23µM*,?,?,87,16µM*
COc1ccc(NC(=O)CN(C)C(=O)c2ccc3c(c2)CC(c2ccccc2)OC3=O)cc1 (stereo unspecified),16µM*,26µM*,-3%,41,-1%
Cc1ccc(S(C)(=O)=O)cc1C(=O)NC(C)C1CC2CCC1C2 (stereo unspecified),1%,-19%,20%,15,-8%
CSc1ccc(CNCCCN(C)C)cc1,?,?,-3%,-54*,-23%
CCCCCn1ccc(=N)cc1,5.2µM*,9.2µM*,-11%,-30,-19%
CCc1ccc(C2=CC(c3c(F)cccc3Cl)n3c(nc4ccccc43)N2)cc1 (stereo unspecified),7.3µM*,18µM*,.,.,.
CC(=O)Nc1ccc(NC(=O)C2(C)CC2(Cl)Cl)cc1 (stereo unspecified),18µM*,?,9%,-3,7%
CCCN(CC1CC1)c1nc(N)c(C#N)c(CC#N)c1C#N,18µM*,?,-5%,0,-7%
O=C(CC1N=C2c3ccccc3N=C(SCc3ccc(Cl)cc3)N2C1=O)NCc1cccs1 (stereo unspecified),-19%,-29%,.,.,.
O=C(Nc1ccc(S(=O)(=O)NCc2ccccc2)cc1)c1ccc(Br)o1,21µM*,21µM*,-2%,24,-1%
Cc1c(C(=O)N/N=C/c2ccc(Cl)cc2)[nH]c2ccc(Cl)cc12,0.92µM*,0.82µM*,5.8µM*,56,3.3µM*
N#CCSc1nc2c(sc(=S)n2Cc2ccco2)c(=O)n1-c1ccc(F)cc1,?,?,?,-53*,?
COc1ccc(NC(=O)CCNC(=O)c2ccccc2Cl)cc1OC,7%,-5%,10%,0,17%
N#CC(C(=O)NCCc1ccccc1)c1nc2ccccc2nc1N1CCCCC1 (stereo unspecified),-27%,21µM*,-1%,-3,-2%
CCCCCCCCCCCCCC[N+](C)(C)C,0.6µM*,0.94µM*,.,.,.
Cc1ccc(-c2nnc(Nc3ccc(Br)cc3)c3ccccc23)cc1S(=O)(=O)N1CCN(C)CC1,18µM*,12µM*,.,.,.
O=C(COC(=O)C12CC3CC(CC(Br)(C3)C1)C2)Nc1cccnc1Cl,1%,?,1%,-5,13%
Cc1cc2cc(CNC(=O)c3ccc(Br)o3)ccc2n1C,-27%,26µM*,12%,22,-4%
CCN(CC)S(=O)(=O)c1ccc(OC)c(NC(=O)CSCc2c(C)noc2C)c1,23µM*,?,-8%,-23,-3%
CCCCN(CC)CCCNC(=O)c1cn(CC)c2ccc(S(=O)(=O)N3CCOCC3)cc2c1=O,-5%,-7%,.,.,.
OC(COC(c1ccccc1)c1ccccc1)CN1CCN(c2ccccn2)CC1 (stereo unspecified),?,-21%,-10%,?,-4%
OCc1nc2ccccc2n1Cc1ccc(Cl)cc1,?,?,0%,-19,-9%

# Screening data from PubChem.
